From PubChem BioAssay
This is one part of a sample in which hits are shown more often than they occur.
Shiga inhibitor – A qHTS for Small Molecule Inhibitors of Shiga Toxin; inhibition, % at 38.7 µM; hit rate 9.2% among 290,000; Vero cells, Shiga toxin protein synthesis inhibition reporter; AID 2315, 2010; in the data active = inhibition mostly above about 28%, no sharp cut-off; inactive = mostly below about 43%; note: 0% is about no effect
LmPK inhibitor – qHTS Assay for Inhibitors of Leishmania Mexicana Pyruvate Kinase (LmPK) | Q27686 | purified LmPK, Kinase-Glo ATP luminescence, 1 h | Potency, µM (top dose mostly 57.5 µM), for inactives: top-dose activity change, negative = inhibition, actives largely listed as inhibitors | hit rate 0.37% among 290,000; note: potency is the fitted concentration of half-maximal effect; % is set by controls: 0 for no effect and ±100 for the full control effect
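Purified LmPK (0.1 nM) converted ADP (0.1 mM) to ATP with PEP (0.5 mM) in imidazole buffer pH 7.2 with KCl and MgCl2, 1 h at room temperature. ATP was read by Kinase-Glo luminescence; data normalized to uninhibited and no-enzyme controls.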
RE007 growth inh – qHTS Assay for Inhibitors of the HIV-1 protein Vpr | AID 651644, 2012 | hit rate 0.21% among 360,000 | Potency, µM (series often up to 92.2 µM), for the others: top-dose activity change, negative = less growth, usual class: inhibitors | S. pombe RE007 Vpr strain, BacTiter-Glo ATP luminescence, 24 h; active = well fitted falling curve with a large enough effect; inconclusive = small, poorly fitted or top-dose-only effect; inactive = no such curve, though single readings can be large or run the other way; note: potency is the fitted concentration of half-maximal effect; % is set by controls: 0 for no effect and ±100 for the full control effect; nearly all actives have a fitted effect of over 50% in size
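Fission yeast strain RE007, carrying one chromosomally integrated HIV-1 vpr copy, was seeded at OD 0.01 in PMG+AL medium with 23 nL pinned compound. After 24 h at 30 °C and 99% humidity, viability was read by BacTiter-Glo luminescence.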
Cycloheximide cs – Cycloheximide Counterscreen for Small Molecule Inhibitors of Shiga Toxin; max response, %; hit rate 12% among 300,000; AID 2314, 2010; cell reporter, cycloheximide protein synthesis inhibition counterscreen; in the data active = max response mostly above about 13%, no sharp cut-off; inactive = mostly below about 14%; note: read at 38.3 µM for the half of the compounds with a filed dose; 0% is about no effect
FBPA Giardia inh – qHTS Assay for Inhibitors of Fructose-1,6-bisphosphate Aldolase from Giardia Lamblia; A8B2U2; purified Giardia FBPA; Potency, µM (highest dose often 59.6 µM), for inactives: top-dose activity, negative = inhibition, usual class: inhibitors; hit rate 0.71% among 290,000; note: potency is the fitted concentration of half-maximal effect; % is set by controls: 0 for no effect and ±100 for the full control effect; nearly all actives have a fitted effect of over 55% in size
Target sequence (A8B2U2 whole entry, looked up): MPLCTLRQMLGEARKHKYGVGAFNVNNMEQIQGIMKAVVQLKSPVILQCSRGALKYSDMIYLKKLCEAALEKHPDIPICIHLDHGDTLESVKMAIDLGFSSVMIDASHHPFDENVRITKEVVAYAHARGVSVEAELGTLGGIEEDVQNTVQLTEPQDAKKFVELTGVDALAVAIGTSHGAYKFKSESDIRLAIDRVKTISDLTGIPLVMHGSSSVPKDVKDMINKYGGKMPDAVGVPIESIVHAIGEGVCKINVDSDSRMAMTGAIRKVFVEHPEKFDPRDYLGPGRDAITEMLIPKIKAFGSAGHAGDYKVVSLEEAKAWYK
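40 nM FBPA preincubated 10 min at RT with compound (up to 57.5 uM final), then substrate plus GAPDH/TPI/NAD/arsenate coupling and diaphorase/resazurin added. Fluorescence read after 20 min at RT, 525/598 nm.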
Tb PYK inh – qHTS of Trypanosoma Brucei Inhibitors; pyruvate kinase (Trypanosoma brucei), Q57TT1; TbPYK enzyme, Kinase-Glo Plus ATP luminescence, 45 min; Potency, µM (titrated, usually from 76.8 µM), for the others: at the top dose activity, negative = inhibition, usual class: inhibitors; hit rate 0.12% among 410,000; note: potency is the fitted concentration of half-maximal effect; % is set by controls: 0 for no effect and ±100 for the full control effect; nearly all actives have a fitted effect of over 50% in size
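Luminescence from Kinase-Glo Plus, added after a 45-minute room-temperature reaction, served as the end-point read-out. The enzyme and substrate were preincubated with compound before ADP (130 uM final) initiated turnover. Concentration-effect curves came from normalized qHTS data.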
* = called active by the depositor; ? = inconclusive; / = no result given; [ ] = dose if it differs, or a comment. Unless noted, calls come from the whole dose curve; as a rule, active = well fitted curve in the direction sought with a large enough effect; inconclusive = small, poorly fitted or top-dose-only effect, or another doubt; inactive = no such curve, though single readings can be large; an effect the other way counts as inactive or inconclusive.

SMILES	Shiga inhibitor	LmPK inhibitor	RE007 growth inh	Cycloheximide cs	FBPA Giardia inh	Tb PYK inh
CC(=O)c1ccc(NC(=O)c2cccc(S(=O)(=O)N3CCN(C)CC3)c2)cc1	104.1*	0.1%	7.7%	40.7*	0.6%	3.1%
Cc1cccc(N2CCN(C(=O)CCNS(=O)(=O)c3cccs3)CC2C)c1 (configuration not stated)	65.5*	-3.0%	7.1%	15.6*	-2.6%	3.7%
COc1ccc(/C=C/c2nc(-c3ccccc3O)n[nH]2)cc1OC	23.4*	0.8%	-16.3%	20.2*	-14.6%	5.1%
Cc1ccc2nc(NC(=O)c3cccn(Cc4ccc(Cl)cc4)c3=O)sc2c1	/	/	/	/	/	-5.5%
CCN1C(=O)N(S(=O)(=O)C(F)(F)F)[C@@H](c2ccccc2)C(C(=O)OC)=C1C	11.8	-0.4%[11.5 µM]	-21.0%	0.3	5.3%[12.9 µM]	-0.4%
O=C(N/N=C/c1cccc(NC(=O)c2ccc(Cl)cc2)c1)c1ccc(O)cc1	85.2*	-2.7%	-6.5%	60.0*	-3.7%	-0.8%
C(=C\c1ccccn1)/c1cccnc1	66.7*	-22.0%	/	21.2*	-7.2%	/
O=C(CSc1nnc(-c2cccc(F)c2)c(-c2cccc(F)c2)n1)NC1CCCCC1	/	/	/	/	/	-5.8%
O=C(Nc1nnc(-c2ccco2)o1)c1cccc(N2C(=O)CCC2=O)c1	98.6*	9.5%	24.7%	21.6	?	0.4%
COc1ccc(C(=O)NCCCSC)cc1OC1CCN(C(C)C)CC1	7.1	-1.2%	-7.2%	5.5	1.7%	3.0%
CNC(=O)[C@@H](Cc1ccccc1)N(C)C(=O)[C@@H](Cc1ccc2ccccc2c1)N(C)C(=O)/C=C/CC(C)(C)N	/	/	/	/	3.2%	/
O=C(CN(c1ccc(F)cc1)S(=O)(=O)c1ccc2c(c1)OCCO2)Nc1ccccc1	29.5	10.2%	0.6%[3.69 µM]	19.8*	1.7%	/
Cc1noc(C)c1-c1ccc2ncnc(NCCN3CCOCC3)c2c1	/	/	/	/	0.6%	/
COc1ccccc1/C=C/C=N/NC(=O)c1cnccn1	63.7*	-2.9%	-14.5%	34.7*	-9.6%	1.9%
NCCC[C@@H](CC(=O)N[C@@H]1CCNC[C@H]1C(=O)N[C@H](CC(=O)N[C@@H](CCC(=O)O)CC(=O)O)Cc1ccccc1)NC(=O)C[C@H](Cc1ccccc1)NC(=O)[C@@H]1CNCC[C@H]1N	/	/	/	/	-27.9%	/
Cc1nc2cc(NS(=O)(=O)c3ccccc3F)ccc2s1	9.3	4.5%	-3.1%	3.9	-26.9%	-1.5%
CC(C)c1nnc(NC(=O)c2sc3ccccc3c2Cl)s1	67.0*	-1.8%	?	29.2*	/	-11.1%
O=c1c2ccccc2nc(/C=C/c2ccc3c(c2)OCO3)n1CCCO	46.7	-3.0%	29.2%	23.9*	0.3%	-14.8%
CCC(=O)N1CCc2cc(S(=O)(=O)NC(CC(C)C)C(=O)NCCc3ccccc3)ccc21 (configuration not stated)	/	/	/	/	/	3.1%
O=C(O)c1ccc(-c2nc(-c3ccc(Cl)cc3Cl)cs2)cc1	77.1*	-2.4%	3.7%	33.8*	15.9%	-6.2%
COc1ccc(NC(=O)C(OC(=O)c2ccc([N+](=O)[O-])o2)c2ccccc2)cc1Cl (configuration not stated)	18.0	0.5%	3.7%	20.3*	-27.8%	-7.0%
CN(C)/N=C/C=C1\CC/C(=C\c2ccc(Br)cc2)C1=O	-4.2	-0.9%	-23.3%	12.5	1.2%	-8.9%
O=C(O)c1ccc(-c2nc(-c3ccc(Cl)cc3)cs2)cc1	81.2*	-0.7%	-5.6%	32.1*	-0.4%	-0.9%
CC(C)c1ccc(NC(=S)N2CCCC2)cc1	156.2*	-1.9%	0.4%	60.7*	-18.2%	1.0%
Cc1ccc(-c2nc(NCCN(C)C)c3ccccc3n2)cc1	79.9	0.1%	-3.1%	18.2*	4.4%	-3.4%
SMILES	Shiga inhibitor	LmPK inhibitor	RE007 growth inh	Cycloheximide cs	FBPA Giardia inh	Tb PYK inh
CCOC(=O)c1c(NCc2ccccc2)n[nH]c1C	24.8	-3.0%	3.4%	-1.5	-6.0%	-1.3%
Cc1c(CCC(=O)N2CCCCC2)c(=O)oc2cc3occ(C(C)(C)C)c3cc12	/	/	/	/	/	0.6%
CN1CCC(N(C)C(=O)/C(C#N)=C/c2ccc(OC(F)F)cc2)CC1	-4.4	0.1%	-9.7%	-7.5	1.7%	-2.0%
O=C(CNC(=O)c1ccccc1Cl)N/N=C/c1ccc2c(c1)OCO2	15.1	0.0%	-1.5%	14.0	-11.3%	2.5%
COc1ccc(S(=O)(=O)n2ccc(-c3ccc(OCCN(C)c4ccccn4)cc3)n2)cc1	-4.7	3.5%	-18.2%	5.7	1.8%	6.0%
COc1ccccc1C(=O)NNC(=O)c1ccc(C)cc1	31.8	-1.5%	-18.0%	20.4*	3.4%	1.6%
O=C(CSc1nnc(CNC(=O)c2ccco2)o1)Nc1ccccc1C(F)(F)F	9.1	-5.1%	-3.3%	2.5	/	9.2%
CCc1c2c(nc3c(C(C)C)cccc13)-c1cccc(=O)n1C2	/	/	/	/	-7.0%	/
Clc1ccccc1Nc1nnc(-c2ccncc2)s1	28.3*	4.47µM*	31.6µM*	40.8*	-0.3%	?
O=C(Nc1nc2ccccc2c2nc3ccccc3n12)c1ccc(F)cc1	-5.3	2.7%	/	-6.0	0.6%	/
O=C(CSc1c2c(nc3ccccc13)CCC2)Nc1ccc(F)cc1F	/	/	/	/	/	0.6%
CCn1ncc(Br)c1C(=O)Nc1ccc(C(C)C)cc1	69.0*	-0.3%	5.3%	63.7*	-1.3%	2.4%
N/C(=N\c1nc2ccccc2o1)NC(=O)c1ccc(F)cc1	72.2*	-11.6%	7.5%	31.9*	6.8%	0.1%
CCOn1c(=O)c(-c2cc3ccccc3o2)[n+]([O-])c2ccccc21	163.4*	0.8%	-17.2%	47.3*	-2.3%	-9.9%
CN(C)c1ccc(C(=O)Nc2ccc(CN3CCS(=O)(=O)CC3)cc2)cc1	52.2	3.4%	9.3%	35.8*	-0.2%	-1.6%
O=C(/C=C/c1cccnc1)c1ccc(O)cc1	8.4	-13.3%	-2.5%	12.6*	0.5%	-5.3%
CCN(CC)C(=O)c1cc2c(=O)n3ccccc3nc2s1	37.6	-2.4%	-13.5%	22.4	0.0%	1.1%
CCOc1ccc(/C=C/C(=O)CCC(=O)O)cc1	73.7*	-4.4%	-16.1%	53.9*	-0.8%	3.5%
COc1ccccc1CNC(=O)C1CCN(S(=O)(=O)Cc2ccccc2)CC1	/	/	/	/	/	3.0%
Cc1ccnc(NC(=O)CCC(=O)N(CC(=O)NCCc2ccccc2)Cc2ccco2)c1	19.0	2.5%	8.0%	5.4	2.5%	0.5%
O=C(/C=C/c1ccc(Cl)cc1Cl)NCc1ccncc1	57.8	3.1%	6.2%	29.8*	21.6%	-6.9%
CCCOc1cccc(NC(=O)OC2CCN(C)CC2)c1	9.8	0.3%	15.3%	3.2	4.1%	4.7%
O=C(c1ccc(Cl)cc1)c1cnc(-c2ccc(Cl)cc2)s1	-5.6	0.5%	12.7%	0.8	5.3%	1.0%
COc1ccc(Cc2nnc(SCc3c(C)noc3C)n2C2CCCCC2)cc1OC	51.0*	-19.1%	0.8%	12.6	-0.4%	-27.7%
Clc1ccccc1CSc1snnc1-c1ccccc1	63.6*	-0.4%	-14.6%	37.5*	3.0%	-27.2%
CCN(CC)C(=O)c1ccc(NC(=O)COc2ccccc2F)cc1	76.3*	-13.0%	-7.5%	22.4*	0.6%	-13.4%
